SW480 rerep: A quantitative high throughput screen for small molecules that induce DNA re-replication in SW480 colon adenocarcinoma cells; AID 624297, 2012; 1.8% of 340,000 active; Potency, µM (doses to about 46.1 µM), for inactives: top-dose re-replication activation, hits mostly activators; SW480 DNA re-replication, Hoechst DNA content imaging, 48 h; note: potency is the fitted concentration of half-maximal effect; % of control where 0% means no effect; nearly all actives have a fitted effect of over 55% in size
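DNA re-replication was detected as more nuclei of elevated Hoechst intensity after 48 hr exposure to compound (23 nL pinned per well of 250 cells).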
IL-1B inflam inh: qHTS for Inhibitors of Inflammasome Signaling: IL-1-beta AlphaLISA Primary Screen | 4.7% of 360,000 active | activity change, % at 57.5 µM | THP-1 LPS/ATP IL-1B secretion, AlphaLISA, 16 h; hits give low values | AID 743279, 2014; in the data active = activity change below about -50%; inconclusive = mostly about -30% to -49%; note: % is set by controls: 0 for no effect and ±100 for the full control effect
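THP-1 cells pretreated 1 hr with compounds (up to 57.5 uM final), then stimulated with LPS (250 ng/mL final) plus ATP (1.25 mM final); secreted IL-1B measured by AlphaLISA after 16 hr, decreased signal indicating inhibition.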
Giardia killer: Small Molecules that selectively kill Giardia lamblia: qHTS; Giardia lamblia trophozoite viability; activity change, % at 7.66 µM, hits read low; 0.15% of 340,000 active; in the data active = activity change below about -80%; inconclusive = between about -30% and that limit;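 note: parasites exposed to compound for two days anaerobically before the ATP read; % is set by controls: 0 for no effect and ±100 for the full control effect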
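Luminescent ATP signal served as the viability read-out, measured 15-30 min after adding ATP detection reagent to trophozoites that had been incubated with compounds for 48 hrs at 37 deg C anaerobically at 100 cells/well.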
Vif-APOBEC3G blk: qHTS for Inhibitors of Vif-A3G Interactions: qHTS | DNA dC->dU-editing enzyme APOBEC-3G (Homo sapiens), Q9HC16 | HeLa A3G-eYFP + Vif (tagged APOBEC3G with the HIV-1 protein that degrades it), YFP fluorescence, overnight | Potency, µM (top dose mostly 46.1 µM), without a hit: at the highest dose activity, negative = active, usual class: inhibitors | 0.076% of 410,000 active | AID 602310, 2012; note: potency is the fitted concentration of half-maximal effect; % is set by controls: 0 for no effect and ±100 for the full control effect; nearly all actives have a fitted effect of over 60% in size
Target sequence (Q9HC16 whole entry, looked up): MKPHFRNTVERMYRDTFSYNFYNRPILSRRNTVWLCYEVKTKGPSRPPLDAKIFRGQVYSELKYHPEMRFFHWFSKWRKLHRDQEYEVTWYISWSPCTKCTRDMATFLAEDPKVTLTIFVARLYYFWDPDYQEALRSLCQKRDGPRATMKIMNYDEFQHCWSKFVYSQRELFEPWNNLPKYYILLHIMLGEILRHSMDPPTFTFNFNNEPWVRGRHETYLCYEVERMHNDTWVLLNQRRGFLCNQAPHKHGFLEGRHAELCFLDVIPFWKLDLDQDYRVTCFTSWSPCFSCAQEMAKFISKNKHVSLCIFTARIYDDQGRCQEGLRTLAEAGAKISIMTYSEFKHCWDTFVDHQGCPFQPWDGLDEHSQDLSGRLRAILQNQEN
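HeLa cells stably expressing Vif and C-terminally eYFP-tagged A3G, seeded overnight at 37 deg C, then exposed to compound by pintool overnight at 37 deg C. Rise in yellow fluorescence (Ex 488/Em 500-530, Acumen) marks blocked Vif-driven A3G degradation.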
Vif-A3F inh: qHTS for Inhibitors of Vif-A3F Interactions: qHTS | HeLa A3F-eYFP + Vif (tagged APOBEC3F with the HIV-1 protein that degrades it), YFP fluorescence increase | Potency, µM (top dose mostly 46.1 µM), for the others: top-dose activity, negative = active | 0.2% of 390,000 active | AID 602313, 2012; note: potency is the fitted concentration of half-maximal effect; % of control where 0% means no effect; nearly all actives have a fitted effect of over 65% in size
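HeLa cells stably expressing A3F-eYFP plus Vif, plated and incubated overnight at 37 deg C, then exposed to compounds overnight at 37 deg C. Blocked degradation read as raised yellow fluorescence (Ex 488/Em 500-530).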
MCF10A rereplic: A quantitative high throughput screen for small molecules that induce DNA re-replication in MCF 10a normal breast cells; MCF 10A DNA re-replication, Hoechst nuclear intensity, 48 h; Potency, µM (series often up to 46.1 µM), without a hit: top-dose activity, positive = re-replication, usual class: activators; 2.9% of 350,000 active; note: potency is the fitted concentration of half-maximal effect; % of control where 0% means no effect; nearly all actives have a fitted effect of over 50% in size
An asterisk follows results filed as active; ! = not active in a repeat; [ ] = another dose, or the depositor's remark. In the library only some 6.9% were active in any assay of this set; here they are far more common. Unless noted, calls come from the whole dose curve; as a rule, active = well fitted curve in the direction sought with a large enough effect; inconclusive = small, poorly fitted or top-dose-only effect, or another doubt; inactive = no such curve, though single readings can be large; an effect the other way counts as inactive or inconclusive.

Results for COCCCn1c(N)c(C(=O)Nc2ccccc2)c2nc3ccccc3nc21 ?
SW480 rerep: 21µM*; IL-1B inflam inh: -76*; Giardia killer: 11; Vif-APOBEC3G blk: -7%; Vif-A3F inh: 21%; MCF10A rereplic: inconclusive

What do the screens show for `Cc1cccc(CNCCc2c[nH]c3ccccc23)c1`?
SW480 rerep: inconclusive; IL-1B inflam inh: -75*; Giardia killer: -19; Vif-APOBEC3G blk: 0%; Vif-A3F inh: -3%; MCF10A rereplic: 14%

How did CC(=O)O[C@@H]1/C=C/[C@](C)(O)C[C@@H](C)C/C=C/[C@H]2[C@@H]3O[C@]3(C)[C@@H](C)[C@H]3[C@H](Cc4ccccc4)NC(=O)[C@@]312 do in these assays?
SW480 rerep: 2.6µM*; IL-1B inflam inh: 0; Giardia killer: 12; Vif-APOBEC3G blk: -6%; Vif-A3F inh: 6%; MCF10A rereplic: 1.5µM*

How did Cc1ccccc1CN1C(=O)CN=C(c2ccccc2)c2cc(Cl)ccc21 do in these assays?
Vif-APOBEC3G blk: -5%; Vif-A3F inh: -11%

How did COC(=O)[C@@]12CCCCN1[C@H](c1ccc(-c3ccc(Cl)c(Cl)c3)c(OC)c1)[C@H]1C(=O)N(C)C(=O)[C@H]12 do in these assays?
SW480 rerep: -5%; IL-1B inflam inh: 2; Giardia killer: 11; Vif-APOBEC3G blk: -2%; Vif-A3F inh: -10%; MCF10A rereplic: -14%

How did CCOc1ccc(-c2cc(C(=O)N3CCN(c4cccc(C(F)(F)F)c4)CC3)c3ccccc3n2)cc1 do in these assays?
Vif-APOBEC3G blk: inconclusive; Vif-A3F inh: -5%

Results for COC(=O)C1=C(c2ccc(Cl)c(C(F)(F)F)c2)C[C@@H]2CC[C@H]1N2C(=O)NCCOc1ccc(OC)cc1 ?
SW480 rerep: 0%; IL-1B inflam inh: -63*; Giardia killer: 13; Vif-APOBEC3G blk: -11%; Vif-A3F inh: -1%; MCF10A rereplic: 29%

Results for Oc1ccc2c3c1OC1c4[nH]c5ccccc5c4C[C@@]4(O)C(C2)N(CC2CC2)CC[C@]314 (some centres not stated) ?
SW480 rerep: -17%; IL-1B inflam inh: -64*; Giardia killer: -1; Vif-APOBEC3G blk: 1%; Vif-A3F inh: 2%; MCF10A rereplic: inconclusive

How did O=C(Nc1cccc(Cl)c1)OC1CN2CCC1CC2 (configuration not stated) do in these assays?
SW480 rerep: inconclusive; IL-1B inflam inh: inconclusive; Giardia killer: 15; Vif-APOBEC3G blk: 1%; Vif-A3F inh: 5%; MCF10A rereplic: 1%

How did C#CCOCCOCCOCCNc1nc(N2CCN(C(=O)CCCCCCCCCCNC(=O)[C@H]([C@@H](C)CC)n3cc(CCCCN=C(N)N)nn3)CC2)nc(N2CCN(C(=O)CCCCCCCCCCNC(=O)[C@H](CO)n3cc(CCCCCN)nn3)CC2)n1 do in these assays?
SW480 rerep: -5%; IL-1B inflam inh: -73*; Giardia killer: -15; Vif-APOBEC3G blk: -18%; Vif-A3F inh: 6%; MCF10A rereplic: inconclusive

How did Cc1cccc(CN2CCN(Cc3ccc(Cl)cc3)CC2)c1 do in these assays?
SW480 rerep: inconclusive; IL-1B inflam inh: inconclusive; Giardia killer: 3; Vif-APOBEC3G blk: 2%; Vif-A3F inh: 0%; MCF10A rereplic: 7.3µM*

Results for CC(=O)c1cn(Cc2ccc(C#N)cc2)c2ccccc12 ?
SW480 rerep: 7.3µM*; IL-1B inflam inh: 30; Giardia killer: -6; Vif-APOBEC3G blk: -3%; Vif-A3F inh: 9%; MCF10A rereplic: 9%

What do the screens show for `Cc1ccccc1NC(=O)CCl`?
SW480 rerep: 14%; IL-1B inflam inh: -86*; Giardia killer: 15; Vif-APOBEC3G blk: -3%; Vif-A3F inh: 7%; MCF10A rereplic: 2%

What do the screens show for `C[C@@H](N)[C@@H](O)c1ccc(O)c(O)c1`?
SW480 rerep: 10%; MCF10A rereplic: -1%

How did Cc1ccc(OP2(=O)Nc3cc(C)c(C)cc3S2)cc1 (configuration not stated) do in these assays?
SW480 rerep: 10%; IL-1B inflam inh: -69*; Giardia killer: 7; Vif-APOBEC3G blk: -7%; Vif-A3F inh: -9%; MCF10A rereplic: 14%

What do the screens show for `O=C1NC(=S)NC(=O)C1c1ccccc1`?
SW480 rerep: -7%; IL-1B inflam inh: 17; Giardia killer: -2; Vif-APOBEC3G blk: 0%; Vif-A3F inh: 5%; MCF10A rereplic: -31%

What do the screens show for `O=P1(Oc2ccccc2)CC=CC(COC(c2ccccc2)(c2ccccc2)c2ccccc2)O1` (configuration not stated)?
Giardia killer: -6; Vif-APOBEC3G blk: 0%

How did CCC(CC)N1CCN(Cc2nc3ccccc3c(=O)n2-c2ccc(F)cc2)CC1 do in these assays?
SW480 rerep: -23%; IL-1B inflam inh: 10; Giardia killer: 43; Vif-APOBEC3G blk: 6%; Vif-A3F inh: 1%; MCF10A rereplic: 0.58µM*

Results for CCOC(=O)[C@]12Cc3cc(OC)ccc3[C@H]1N(CCC(=O)OC)C(=O)c1cc(OC)ccc12 ?
IL-1B inflam inh: -54*

Results for O=c1ccc2cc(O[C@H]3O[C@@H](CO)[C@@H](O)[C@@H](O)[C@@H]3O)c(O)cc2o1 ?
SW480 rerep: 2%[20.6 µM]; MCF10A rereplic: inconclusive

Results for CCC(C)C1NC(=O)C2CCCN2C(=O)C(CC(C)C)OC(=O)CCNC(=O)C(C)N(C)C(=O)C(C(C)C)N(C)C1=O (configuration not stated) ?
SW480 rerep: 12µM*; IL-1B inflam inh: -14; Giardia killer: -3; Vif-APOBEC3G blk: 1%; Vif-A3F inh: 8%; MCF10A rereplic: inconclusive

From PubChem BioAssay
